Laboratory results as given in PubChem BioAssay.
For some of these results: Entries with a potency or affinity are not part of this list. Calls of active or inactive are those of the source.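 The calls were made as follows, unless noted: active = membrane potential signal rise above negative control mean plus 3 SD in both duplicates, also active in the earlier TRPC4 screen; inactive = the rest.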

Key:
[1] = system: TRPC4 beta (transient receptor potential cation channel C4), mouse; assay: activators of mouse TRPC4 channel, confirmation, cell-based, Fluo4 calcium, HEK293 TRPC4beta/mu-opioid, duplicates, 10 µM (AID 2426;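 active = fluorescence ratio normalized to control raised more than 50% in primary screen plus both repeat runs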); details: Fluo4 calcium fluorescence, at 10 µM; active compounds read high
[2] = system: transient receptor potential cation channel C4 beta (TRPC4), mouse; assay: activators of mouse TRPC4 channel, confirmation, cell-based, second round, Fluo4, HEK293 TRPC4beta/mu-opioid, 1 µM (AID 2461;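 active = primary screen active and over 50% activation in each of two duplicate runs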); details: Fluo4 calcium fluorescence, at 1 µM; active compounds read high
[3] = system: TRPC4 (transient receptor potential cation channel C4 beta), mouse; assay: positive allosteric modulators of mouse TRPC4, confirmation, cell-based, second round, Fluo-4, HEK293 TRPC4beta/mu-opioid, 1 µM (AID 2554;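 active = primary screen hit whose fluorescence ratio, in both repeats, exceeds the weak agonist control mean by 3 SD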); details: DAMGO EC20, Fluo-4 calcium flux, at 1 µM; active compounds read high
[4] = system: TRPC4 beta (transient receptor potential cation channel C4), mouse; assay: positive allosteric modulators of mouse TRPC4, confirmation, cell-based, Fluo-4, HEK293 TRPC4beta/mu-opioid (AID 2555;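 active = primary screen hit whose calcium fluorescence ratio, in both repeats, exceeds the weak agonist control mean by 3 SD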); details: DAMGO EC20, Fluo-4 calcium flux, at 10 µM; active compounds read high
[5] = target: Short transient receptor potential channel 4 (Mus musculus) (UniProt Q9QUQ5); assay: inhibitors of mouse TRPC4 channel, confirmation, cell-based, Fluo4, HEK293 TRPC4beta/mu-opioid (AID 2636;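 active = calcium signal cut by more than 3 SD below the full-agonist control yet still positive, in both repeats and the earlier primary screen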); details: DAMGO, Fluo4 calcium flux, at 10 µM; active compounds read high
[6] = target: Short transient receptor potential channel 4 (Mus musculus) (UniProt Q9QUQ5); assay: inhibitors of mouse TRPC4 channel, confirmation, cell-based, second round, Fluo4, HEK293 TRPC4beta/mu-opioid, 1 µM (AID 2637;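 active = calcium signal ratio cut to more than 3 SD under the fully stimulated control mean yet still positive, in both repeats and the primary screen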); details: Fluo4 calcium flux, DAMGO, at 1 µM; active compounds read high
[7] = target: Short transient receptor potential channel 4 (Mus musculus) (UniProt Q9QUQ5); assay: mouse TRPC4 channel activators, dose response, cell-based, HEK293 TRPC4/mu-opioid, Fluo-4 calcium (AID 434937;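 active = primary screen activator hit with a dose response curve and TRPC4 channel activation at any tested dose; inactive = no activation, no dose response, or not a primary hit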)
[8] = target: Short transient receptor potential channel 4 (Mus musculus) (UniProt Q9QUQ5); assay: TRPC4 positive allosteric modulators, dose response, cell-based, HEK293 TRPC4/mu-opioid, Fluo-4 calcium, EC20 DAMGO (AID 434941;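 active = earlier screen potentiator hit that boosts the TRPC4 ion channel at some dose, with a dose response; inactive = no potentiation, no dose response, or not a prior hit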;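 also: calcium entry triggered by an EC20 dose of DAMGO at the co-expressed mu-opioid receptor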)
[9] = target: Short transient receptor potential channel 4 (Mus musculus) (UniProt Q9QUQ5); assay: mouse TRPC4 channel inhibitors, dose response, cell-based, HEK293 TRPC4/mu-opioid, Fluo-4 calcium (AID 434942;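 active = primary screen inhibitor hit that blocks the TRPC4 channel at some tested dose, yielding a dose curve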)
[10] = target: Short transient receptor potential channel 6 (Mus musculus) (UniProt Q61143); assay: inhibition of mouse TRPC6 channel, confirmation, selectivity assay for TRPC4 inhibitor project, cell-based, HEK293, membrane potential dye, duplicate (AID 434948;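 active = active in primary screen and both duplicates, each dropping signal beyond three positive-control SD with fluorescence still positive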); details: HEK293 TRPC6, membrane potential dye fluorescence, at 10 µM, stimulated with maximal-effect acetylcholine; active compounds read high
[11] = target: Short transient receptor potential channel 6 (Mus musculus) (UniProt Q61143); assay: activation of mouse TRPC6 channel, confirmation, selectivity assay for TRPC4 activator project, cell-based, HEK293, membrane potential dye, duplicate (AID 434950); details: HEK293 TRPC6, membrane potential fluorescence, at 10 µM; active compounds read high
[12] = target: Short transient receptor potential channel 6 (Mus musculus) (UniProt Q61143); assay: TRPC6 potentiation by TRPC4 potentiator hits, confirmation, selectivity assay for TRPC4 potentiator project, HEK293 cells, membrane potential dye, duplicate (AID 434952;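 active = compound raising the membrane signal above positive-control mean plus 3 SD in both repeats, and a primary screen hit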); details: HEK293 TRPC6, membrane potential dye fluorescence, at 10 µM, maximal acetylcholine added after compound; active compounds read high
[13] = target: Short transient receptor potential channel 4 (Mus musculus) (UniProt Q9QUQ5); assay: calcium flux activators in TRPC4/5HT1a cells, counter-screen for TRPC4 activator project, cell-based, second counter screen, HEK293 TRPC4/5HT1a, Fluo-4 (AID 434977;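 active = calcium signal rise above buffer-control mean plus 5 SD in both duplicates, and also a hit in the primary screen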); details: Fluo-4 calcium flux, at 10 µM; active compounds read high
[14] = calcium flux inhibitors in TRPC4/5HT1a cells, confirmation, counter-screen for TRPC4 inhibitor project, cell-based, second counter screen, HEK293 TRPC4/5HT1a, Fluo-4 (AID 434978;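 active = primary screen active whose calcium signal fell more than 3 SD beyond the full-serotonin control mean in both duplicate plates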;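 also: serotonin given first at submaximal then at maximal dose after compound preincubation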); details: Fluo-4 calcium flux, at 10 µM, serotonin added to trigger calcium flux; active compounds read high
[15] = system: TRPC4 (mouse), co-expressed with 5HT1a in HEK293; assay: calcium flux potentiators in TRPC4/5HT1a cells, confirmation, counter-screen for TRPC4 potentiator project, cell-based, second counter screen, HEK293 TRPC4/5HT1a, Fluo-4 (AID 434979;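 active = signal rise over 3 SD above mean of control wells given weak agonist, in both repeats and first screen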); details: Fluo-4 calcium flux, at 10 µM, serotonin added at its EC20 dose; active compounds read high
[16] = calcium flux activation in mu-opioid HEK293 cells, confirmation, counter-screen for TRPC4 activator project, cell-based, HEK293 mu-opioid receptor line (AID 449723;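 active = hit in primary screen, with calcium signal over 5 SD above buffer well mean in both duplicates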;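 also: counter screen cells carry the mu-opioid receptor alone and lack TRPC4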); details: Fluo-4 calcium fluorescence, at 10 µM; active compounds read high
[17] = calcium flux enhancement in mu-opioid HEK293 cells, confirmation, counter-screen for TRPC4 allosteric potentiator project, cell-based, HEK293 mu-opioid receptor line (AID 449724;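 active = calcium signal rise more than 3 SD above the low-dose agonist control mean, in both duplicate plates and the primary screen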); details: Fluo-4 calcium flux, at 10 µM, compound added before EC20 DAMGO stimulus; active compounds read high

Measured: potentiation

Chain of Short transient receptor potential channel 6 (Mus musculus) (Q61143 whole entry, looked up): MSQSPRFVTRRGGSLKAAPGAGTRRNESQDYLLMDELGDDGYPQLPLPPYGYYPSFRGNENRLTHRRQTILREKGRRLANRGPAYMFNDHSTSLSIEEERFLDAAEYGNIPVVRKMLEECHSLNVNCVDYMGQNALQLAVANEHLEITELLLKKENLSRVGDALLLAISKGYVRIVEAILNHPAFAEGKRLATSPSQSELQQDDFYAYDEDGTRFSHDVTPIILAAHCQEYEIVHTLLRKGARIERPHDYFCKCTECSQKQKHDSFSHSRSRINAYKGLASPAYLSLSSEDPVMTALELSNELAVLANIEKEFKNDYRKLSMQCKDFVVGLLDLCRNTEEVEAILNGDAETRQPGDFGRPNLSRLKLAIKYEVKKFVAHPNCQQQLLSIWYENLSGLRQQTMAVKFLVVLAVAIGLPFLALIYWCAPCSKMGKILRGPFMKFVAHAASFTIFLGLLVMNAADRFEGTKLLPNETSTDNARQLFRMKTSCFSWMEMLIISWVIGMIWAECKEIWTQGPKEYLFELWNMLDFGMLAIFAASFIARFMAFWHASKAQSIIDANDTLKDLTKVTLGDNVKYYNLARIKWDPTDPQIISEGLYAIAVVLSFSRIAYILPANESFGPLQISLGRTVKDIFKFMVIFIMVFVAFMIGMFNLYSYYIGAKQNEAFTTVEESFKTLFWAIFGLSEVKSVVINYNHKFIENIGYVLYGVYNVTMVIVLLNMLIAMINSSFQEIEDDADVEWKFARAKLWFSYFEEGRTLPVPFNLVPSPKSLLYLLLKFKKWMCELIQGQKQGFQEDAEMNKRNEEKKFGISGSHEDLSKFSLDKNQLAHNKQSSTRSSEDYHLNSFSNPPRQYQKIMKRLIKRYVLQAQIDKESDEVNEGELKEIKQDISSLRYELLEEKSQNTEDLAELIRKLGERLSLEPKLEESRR
Chain of Short transient receptor potential channel 4 (Mus musculus) (Q9QUQ5 whole entry, looked up): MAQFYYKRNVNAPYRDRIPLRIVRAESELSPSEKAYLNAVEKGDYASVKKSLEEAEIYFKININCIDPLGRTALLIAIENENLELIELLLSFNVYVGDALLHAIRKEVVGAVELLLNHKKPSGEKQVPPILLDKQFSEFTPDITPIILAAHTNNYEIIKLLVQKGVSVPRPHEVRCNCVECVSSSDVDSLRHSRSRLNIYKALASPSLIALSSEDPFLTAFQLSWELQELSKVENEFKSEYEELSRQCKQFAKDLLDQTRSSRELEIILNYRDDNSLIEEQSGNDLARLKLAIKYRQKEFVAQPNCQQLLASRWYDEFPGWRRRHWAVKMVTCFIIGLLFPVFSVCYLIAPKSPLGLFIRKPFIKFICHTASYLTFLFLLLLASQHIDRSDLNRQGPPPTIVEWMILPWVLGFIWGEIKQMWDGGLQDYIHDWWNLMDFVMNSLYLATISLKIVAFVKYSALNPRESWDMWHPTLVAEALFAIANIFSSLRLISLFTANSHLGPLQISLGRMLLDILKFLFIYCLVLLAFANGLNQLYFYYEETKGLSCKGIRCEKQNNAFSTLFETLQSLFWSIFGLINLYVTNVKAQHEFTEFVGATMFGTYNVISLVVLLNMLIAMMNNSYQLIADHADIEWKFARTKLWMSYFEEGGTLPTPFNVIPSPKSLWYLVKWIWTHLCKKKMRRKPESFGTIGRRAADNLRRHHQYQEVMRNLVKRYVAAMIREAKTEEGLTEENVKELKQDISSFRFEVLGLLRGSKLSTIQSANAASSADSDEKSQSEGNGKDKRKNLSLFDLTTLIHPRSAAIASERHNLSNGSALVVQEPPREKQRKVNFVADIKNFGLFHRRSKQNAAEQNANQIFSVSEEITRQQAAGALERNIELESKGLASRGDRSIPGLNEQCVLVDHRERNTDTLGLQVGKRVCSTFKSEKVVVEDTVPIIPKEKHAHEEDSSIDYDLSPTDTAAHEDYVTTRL

CN(C)S(=O)(=O)c1ccc(Cl)c(C(=O)NC2CCN(Cc3ccccc3)C2)c1 (stereo not given)
inactive: [1] | [2] | [3] | [4] | [5] | [6] | [7] | [8] | [9] | [10] | [11] | [12] | [13] | [14] | [16] | [17]
active: [15] 15.3%

FC(F)(F)COc1nc(N2CCCCC2)nc(N2CCNCC2)n1
inactive: [1] | [2] | [3] | [4] | [5] | [6] | [7] | [8] | [9] | [10] | [11] | [12] | [13] | [14] | [15] | [16] | [17]

COc1ccc(CCNCC(O)COc2ccc(OC)cc2C(C)(C)C)cc1 (stereo not given)
inactive: [1] | [2] | [3] | [4] | [5] | [6] | [7] | [8] | [9] | [10] | [11] | [12] | [13] | [14] | [15] | [16] | [17]

CC(C)CN(C(=O)C1CC1)c1c(N)n(Cc2ccccc2)c(=O)[nH]c1=O
inactive: [1] | [2] | [3] | [4] | [5] | [6] | [7] | [8] | [9] | [10] | [11] | [12] | [13] | [14] | [15] | [16] | [17]

C/C(CC(=O)NCc1ccc(Cl)cc1)=N\NC(=O)COc1ccc(C)cc1Br
inactive: [1] | [2] | [3] | [4] | [5] | [6] | [7] | [8] | [9] | [10] | [11] | [12] | [13] | [14] | [15] | [16] | [17]
